# Values without a mark were called inactive. Inconclusive results are not listed. Calls of active or inactive are those of the source. Unless noted, the call rests on the fitted dose curve; in most records, active means well fitted curve in the direction sought with a large enough effect; inconclusive means small, poorly fitted or top-dose-only effect, or another doubt; inactive means no such curve, though single readings can be large; an effect the other way counts as inactive or inconclusive.
# Columns and labels:
# [1] = target: Lysosomal acid glucosylceramidase (Homo sapiens) (UniProt P04062); test: Glucocerebrosidase-p2 (AID 348; in the data active means potency below about 10 µM; further: potency means the concentration at half of the fitted maximal effect); settings: purified GBA, blue fluorogenic substrate, 40 min
# Method in brief: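 Compounds titrated from 0.6 nM upwards against 0.2 nM enzyme in pH 5.9 citric acid/KH2PO4, taurocholate, tween-20; blue fluorogenic substrate 80 uM, 40 min room temperature, stopped and read Ex 365/Em 440 for AC50.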
# [2] = AP1 Signaling Pathway (AID 357; active means well fitted curve in either direction with a large enough effect, not every such curve was filed as active; further: on the % scale 0 is the no-effect control and ±100 the full control effect); settings: ME-180 AP-1-bla reporter, EGF-induced, beta-lactamase ratio, 5 h; at 7.69 µM (top of the series) unless noted
# Method in brief: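 AP-1-bla ME-180 cells with beta-lactamase reporter under AP-1 response element, stimulated with EC50 EGF; compounds titrated, 5 hours at 37 degrees Celsius. CCF4 read at 460/530 nm ratio; positive and negative modulators judged by AC50.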
# [3] = target: Cytochrome P450 1A2 (Homo sapiens) (UniProt P05177); test: p450-cyp1a2 (AID 410; calls by dose curve; further: potency means the concentration at half of the fitted maximal effect); settings: recombinant CYP1A2, luciferin-ME demethylation, luminescence; series mostly up to 57 µM
# Method in brief: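 Luminescent readout of luciferin formed from Luciferin-ME by human CYP1A2; data normalized against complete inhibition by 57 uM furafylline. Enzyme 20nM, substrate 100uM at Km, 100mM KPO4 buffer, 60 min reaction at room temperature.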
# [4] = NFAT Signaling Pathway (AID 444; active means well fitted curve in either direction with a large enough effect, not every such curve was filed as active;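 further: carbachol stimulus at about its EC50 of 1 µM final; on the % scale 0 is the no-effect control and ±100 the full control effect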); settings: Jurkat NFAT-bla M1, carbachol, beta-lactamase ratio, 5 h; at 7.69 µM (top of the series) unless noted
# Method in brief: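 Jurkat cells carrying an NFAT-driven β-lactamase reporter and co-transfected muscarinic M1 receptor were treated with compound plus carbachol (1 uM final, an EC50 level) for 5 h at 37 °C. CCF4 loading followed for 1 h at RT; 460/530 nm ratio gave %activity.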
# [5] = Stat Signaling Pathway (AID 446; active means well fitted curve in either direction with a large enough effect, not every such curve was filed as active;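 further: ME-180 cervical cancer cells given 40 pM IL-6 alongside compound; SIE-controlled beta-lactamase reporter measured as 460/530 nm FRET emission ratio; on the % scale 0 is the no-effect control and ±100 the full control effect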); settings: ME-180 SIE beta-lactamase reporter, IL-6 stimulated, 5 h; at 7.69 µM (top of the series) unless noted
# Method in brief: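 Screening format detects activators and inhibitors alike: ME-180 SIE-bla cells stimulated at 40 pM IL-6 for 5 hrs with compound, then dual-emission beta-lactamase read at 405 nm excitation.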
# [6] = target: Glucocorticoid receptor (Homo sapiens) (UniProt P04150); test: GR-GFP Redistribution (AID 450;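 active means compounds whose dose series gives a full or clear partial fitted curve of increased nuclear translocation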; further: potency means the concentration at half of the fitted maximal effect); settings: U2OS GR-GFP nuclear translocation, laser cytometry, 2 h
# [7] = target: Glucocorticoid receptor (Homo sapiens) (UniProt P04150); test: GR-EFC Redistribution (AID 451; calls by dose curve; further: potency means the concentration at half of the fitted maximal effect); settings: CHO-K1 GR-EFC translocation, beta-gal luminescence, 2 h
# Method in brief: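 CHO-K1 cells stably expressing nuclear-localized β-gal enzyme acceptor and GR fused C-terminally to the enzyme donor fragment; ligand-driven nuclear translocation restores β-gal by complementation. Compounds titrated up to 46 uM final, 2 h at 37 °C; luminescence read.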
# [8] = target: Mitogen-activated protein kinase 10 (Mus musculus) (UniProt Q61831); test: JNK3 AlphaScreen Assay (AID 530; active means well fitted curve in either direction with a large enough effect, not every such curve was filed as active;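 further: kinase came from lysate of stimulated human HepG2 cells; signal reports phosphorylation of biotinylated GST-cJun 1-79 at Ser73 with 10 µM ATP; on the % scale 0 is the no-effect control and ±100 the full control effect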); settings: JNK3 lysate, c-Jun phosphorylation; series mostly up to 57.1 µM
# Method in brief: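 Inhibitors reduce antibody binding to phosphorylated biotin-cJun, lowering AlphaScreen luminescence. Lysates from HepG2 cells pre-activated by IL-1beta plus TNF-alpha supplied JNK3; compounds were titrated.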
# [9] = target: 3',5'-cyclic-AMP phosphodiesterase 4B (Homo sapiens) (UniProt Q07343); test: qHTS Assay for Inhibitors of PDE-IV (AID 607; active means well fitted activation curve with a large enough effect in the main read-out, with a control signal flat, not every such curve was filed as active; further: % of control where 0% means no effect); settings: HEK293 ACTOne CNG channel cells, membrane potential fluorescence; series mostly up to 22.9 µM
# Method in brief: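 The readout is membrane depolarisation from a cAMP-sensing CNG channel, detected with a potential dye at ex 535/em 590. Cells were HEK293-derived (endogenous PDE-IV) at 1000 cells/well, titrated up to 22.9 uM final.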
# [10] = target: Cytochrome P450 3A4 (Homo sapiens) (UniProt P08684); test: qHTS Assay for Inhibitors and Substrates of Cytochrome P450 3A4 (AID 884); settings: recombinant CYP3A4, Luciferin-PPXE luminescence; series mostly up to 57.1 µM; further: nearly all actives have a fitted effect of over 50% in size; further: potency means the concentration at half of the fitted maximal effect
# Method in brief: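 20 nM human CYP3A4 with 25 uM Luciferin-PPXE (at KM) in 200 mM KPO4, preincubated 10 min with compound; NADPH regeneration started a 60 min RT reaction. Luciferin detected by luminescence, normalized to 57 uM ketoconazole as full inhibition.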
# [11] = target: Cytochrome P450 3A4 (Homo sapiens) (UniProt P08684); test: qHTS Assay for Activators of Cytochrome P450 3A4 (AID 885); settings: recombinant CYP3A4, Luciferin-PPXE luminescence, 60 min; series mostly up to 57.1 µM; further: nearly all actives have a fitted effect of over 65% in size; further: potency means the concentration at half of the fitted maximal effect
# Method in brief: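 Steps: enzyme/substrate mix dispensed; compound added, 10 min RT; NADPH regeneration solution added, 60 min RT; luciferin detection buffer stops reaction; 20 min later luminescence measured.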
# [12] = target: Cytochrome P450 2D6 (Homo sapiens) (UniProt P10635); test: qHTS Assay for Inhibitors and Substrates of Cytochrome P450 2D6 (AID 891); settings: recombinant CYP2D6, luciferin-ME EGE luminescence; series mostly up to 57.1 µM; further: potency means the concentration at half of the fitted maximal effect; nearly all actives have a fitted effect of over 60% in size
# Method in brief: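 Human CYP2D6 (5 nM) with 30 uM Luciferin-ME EGE (at Km) in 100 mM KPO4, compound preincubated 10 min, then NADPH regeneration system for 60 min at room temperature. Luciferin read by luminescence; normalized to 1.43 uM quinidine.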
# [13] = target: Cytochrome P450 2C19 (Homo sapiens) (UniProt P33261); test: qHTS Assay for Inhibitors and Substrates of Cytochrome P450 2C19 (AID 899); settings: recombinant CYP2C19, luciferin-H EGE luminescence; series mostly up to 57.1 µM; further: potency means the concentration at half of the fitted maximal effect; nearly all actives have a fitted effect of over 60% in size
# Method in brief: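 In 50mM KPO4, the reaction held 5nM enzyme and KM-level (10uM) Luciferin-H EGE; it ran 60 min at 37C after NADPH regeneration and a 10 min compound preincubation. Luminescence values were scaled to 57uM ketoconazole as complete inhibition.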
# [14] = target: Dual specificity protein kinase CLK4 (Homo sapiens) (UniProt Q9HAZ1); test: qHTS Assay for Inhibitors of CDC-like Kinase 4 (ADP-Glo Assay) (AID 1771); settings: recombinant CLK4, ADP-Glo luminescence; series mostly up to 80 µM; further: nearly all actives have a fitted effect of over 70% in size; further: potency means the concentration at half of the fitted maximal effect
# Method in brief: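 Luminescence from ADP-Glo reports ADP produced by 25 nM Clk4 acting on 100 uM RS repeat peptide with 1 uM ATP over 1 hr at room temperature; residual ATP is depleted before ADP is converted to ATP for detection.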
# [15] = target: Dual specificity protein kinase CLK4 (Homo sapiens) (UniProt Q9HAZ1); test: qHTS Assay for Inhibitors of CDC-like Kinase 4 (ADP-FP Assay) (AID 1795); settings: Transcreener ADP fluorescence polarization; series mostly up to 50 µM;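 further: recombinant human CLK4 phosphorylating RS repeat peptide at 1 µM ATP; on the % scale 0 is the no-effect control and ±100 the full control effect; nearly all actives have a fitted effect of over 60% in size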
# Method in brief: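 Kinase activity was measured as ADP production using Transcreener orange tracer (4 nM) and ADP antibody (1 ug/mL) fluorescence polarization, with ADP calculated from a calibration curve. The 1 h reaction contained 6.25 nM Clk4, 1 uM ATP and 100 uM RS peptide at pH 7.5 with Mg2+.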
# [16] = target: Ubiquitin carboxyl-terminal hydrolase 1 (Homo sapiens) (UniProt O94782); test: Inhibitors of USP1/UAF1: Pilot qHTS (AID 504865); settings: purified USP1/UAF1, Ub-rhodamine cleavage fluorescence; series mostly up to 54.9 µM;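 further: rhodamine fluorescence freed from ubiquitin-rhodamine substrate followed over time; top concentration of the series differs between compounds; on the % scale 0 is the no-effect control and ±100 the full control effect; nearly all actives have a fitted effect of over 35% in size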
# Method in brief: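 Deubiquitinase activity followed as kinetic rhodamine fluorescence release from 150 nM Ub-Rho. 1 nM USP1/UAF1 with compound, after 15 min room-temperature preincubation, in HEPES pH 7.8 buffer containing TCEP, EDTA, BSA and Tween-20.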
# [17] = Primary qHTS for small molecule stabilizers of the endoplasmic reticulum resident proteome: Secreted ER Calcium Modulated Protein (SERCaMP) assay (AID 1508630); settings: SH-SY5Y GLuc-SERCaMP (Gaussia luciferase released on ER calcium loss) secretion, thapsigargin, luminescence; series mostly up to 38.4 µM; further: on the % scale 0 is the no-effect control and ±100 the full control effect
# Method in brief: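 GLuc-SERCaMP-expressing SH-SY5Y cells, pretreated 16 h with compound, are challenged with thapsigargin to empty ER calcium stores; after 4 h, coelenterazine is added directly to the medium and luminescence is imaged.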
# [18] = target: Dual specificity protein kinase CLK4 (Homo sapiens) (UniProt Q9HAZ1); test: qHTS Assay for Inhibitors of CDC-like Kinase 4 (Kinase-Glo Assay) (AID 1770); settings: recombinant Clk4, Kinase-Glo ATP depletion luminescence; series mostly up to 66.7 µM; further: on the % scale 0 is the no-effect control and ±100 the full control effect; nearly all actives have a fitted effect of over 65% in size
# Method in brief: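 Luminescent ATP-depletion read-out (Kinase-Glo) after 4.5 h room-temperature reaction of Clk4 (25 nM final) with RS peptide (100 uM) and ATP (1 uM), pH 7.5 Tris buffer with MgCl2 and DTT.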
# [19] = target: Cytochrome P450 2C9 (Homo sapiens) (UniProt P11712); test: qHTS Assay for Inhibitors and Substrates of Cytochrome P450 2C9 (AID 883); settings: recombinant CYP2C9, luciferin-H luminescence, 60 min; series mostly up to 57.1 µM; further: on the % scale 0 is the no-effect control and ±100 the full control effect; nearly all actives have a fitted effect of over 60% in size
# Method in brief: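 CYP2C9 deoxyluciferin hydroxylation, 37C, 60 min with NADPH regeneration; 10nM enzyme, 100uM Luciferin-H (KM). Glo detection reagent stopped reaction; luminescence normalized to sulphaphenazole (57uM) full inhibition.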
# Sequence of Glucocorticoid receptor (Homo sapiens) (P04150 whole entry, looked up, the tested form may be a part): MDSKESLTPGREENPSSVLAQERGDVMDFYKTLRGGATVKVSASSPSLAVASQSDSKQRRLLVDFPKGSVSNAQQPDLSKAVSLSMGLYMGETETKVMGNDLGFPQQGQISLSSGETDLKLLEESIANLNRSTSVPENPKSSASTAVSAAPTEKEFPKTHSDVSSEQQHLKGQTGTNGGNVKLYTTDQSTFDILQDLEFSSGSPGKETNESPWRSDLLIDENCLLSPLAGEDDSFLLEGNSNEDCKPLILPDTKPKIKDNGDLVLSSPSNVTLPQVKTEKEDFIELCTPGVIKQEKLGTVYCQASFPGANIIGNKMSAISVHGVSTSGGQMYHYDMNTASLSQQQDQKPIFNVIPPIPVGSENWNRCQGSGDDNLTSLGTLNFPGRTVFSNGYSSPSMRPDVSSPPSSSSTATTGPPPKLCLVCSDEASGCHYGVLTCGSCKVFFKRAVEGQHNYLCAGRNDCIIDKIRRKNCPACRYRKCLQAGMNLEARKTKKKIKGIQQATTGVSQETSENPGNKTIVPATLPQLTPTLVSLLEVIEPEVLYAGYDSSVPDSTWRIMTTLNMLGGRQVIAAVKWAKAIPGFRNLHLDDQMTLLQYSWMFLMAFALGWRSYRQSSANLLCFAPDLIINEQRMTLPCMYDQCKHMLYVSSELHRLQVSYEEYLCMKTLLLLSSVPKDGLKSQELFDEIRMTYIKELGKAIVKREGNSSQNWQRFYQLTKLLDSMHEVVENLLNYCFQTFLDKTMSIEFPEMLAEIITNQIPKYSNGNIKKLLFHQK
# Sequence of Cytochrome P450 1A2 (Homo sapiens) (P05177 whole entry, looked up): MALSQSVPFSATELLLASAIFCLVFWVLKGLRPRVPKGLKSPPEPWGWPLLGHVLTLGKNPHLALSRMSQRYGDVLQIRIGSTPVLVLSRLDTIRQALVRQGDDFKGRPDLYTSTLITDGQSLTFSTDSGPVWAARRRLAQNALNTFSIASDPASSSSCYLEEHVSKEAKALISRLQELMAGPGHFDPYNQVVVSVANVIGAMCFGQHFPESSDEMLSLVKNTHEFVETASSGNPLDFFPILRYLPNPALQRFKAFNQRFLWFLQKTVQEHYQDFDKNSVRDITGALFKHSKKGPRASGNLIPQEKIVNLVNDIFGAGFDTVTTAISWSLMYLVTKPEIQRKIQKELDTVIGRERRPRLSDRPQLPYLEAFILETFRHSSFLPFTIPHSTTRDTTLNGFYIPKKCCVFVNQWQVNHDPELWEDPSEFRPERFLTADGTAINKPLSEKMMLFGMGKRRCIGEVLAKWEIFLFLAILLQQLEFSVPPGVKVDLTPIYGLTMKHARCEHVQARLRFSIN
# Sequence of Cytochrome P450 3A4 (Homo sapiens) (P08684 whole entry, looked up): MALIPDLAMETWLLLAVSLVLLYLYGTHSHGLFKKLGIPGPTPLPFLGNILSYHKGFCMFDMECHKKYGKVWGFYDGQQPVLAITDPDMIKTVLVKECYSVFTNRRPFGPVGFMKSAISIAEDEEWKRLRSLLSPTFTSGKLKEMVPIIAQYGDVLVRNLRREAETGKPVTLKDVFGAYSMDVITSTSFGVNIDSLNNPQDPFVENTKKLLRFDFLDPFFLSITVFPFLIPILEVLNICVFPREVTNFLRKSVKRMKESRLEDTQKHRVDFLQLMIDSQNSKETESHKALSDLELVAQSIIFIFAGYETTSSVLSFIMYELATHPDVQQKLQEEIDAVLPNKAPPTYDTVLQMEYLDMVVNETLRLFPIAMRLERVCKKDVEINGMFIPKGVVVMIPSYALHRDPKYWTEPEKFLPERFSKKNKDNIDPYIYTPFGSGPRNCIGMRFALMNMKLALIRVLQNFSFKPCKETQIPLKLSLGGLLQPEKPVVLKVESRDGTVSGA
# Sequence of Lysosomal acid glucosylceramidase (Homo sapiens) (P04062 whole entry, looked up): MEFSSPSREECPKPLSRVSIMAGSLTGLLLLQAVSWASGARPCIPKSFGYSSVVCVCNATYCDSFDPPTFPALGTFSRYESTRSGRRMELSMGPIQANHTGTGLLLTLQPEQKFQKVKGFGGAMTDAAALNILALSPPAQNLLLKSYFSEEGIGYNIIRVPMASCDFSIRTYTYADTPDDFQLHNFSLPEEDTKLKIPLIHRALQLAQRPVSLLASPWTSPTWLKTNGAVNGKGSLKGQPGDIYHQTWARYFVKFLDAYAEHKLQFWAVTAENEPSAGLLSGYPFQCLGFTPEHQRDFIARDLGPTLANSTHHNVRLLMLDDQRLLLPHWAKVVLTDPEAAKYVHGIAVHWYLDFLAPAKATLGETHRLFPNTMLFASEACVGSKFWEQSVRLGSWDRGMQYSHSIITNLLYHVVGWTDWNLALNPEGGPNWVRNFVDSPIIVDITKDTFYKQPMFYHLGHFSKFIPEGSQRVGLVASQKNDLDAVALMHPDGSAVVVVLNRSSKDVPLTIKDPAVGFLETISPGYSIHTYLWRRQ
# Sequence of Ubiquitin carboxyl-terminal hydrolase 1 (Homo sapiens) (O94782 whole entry, looked up): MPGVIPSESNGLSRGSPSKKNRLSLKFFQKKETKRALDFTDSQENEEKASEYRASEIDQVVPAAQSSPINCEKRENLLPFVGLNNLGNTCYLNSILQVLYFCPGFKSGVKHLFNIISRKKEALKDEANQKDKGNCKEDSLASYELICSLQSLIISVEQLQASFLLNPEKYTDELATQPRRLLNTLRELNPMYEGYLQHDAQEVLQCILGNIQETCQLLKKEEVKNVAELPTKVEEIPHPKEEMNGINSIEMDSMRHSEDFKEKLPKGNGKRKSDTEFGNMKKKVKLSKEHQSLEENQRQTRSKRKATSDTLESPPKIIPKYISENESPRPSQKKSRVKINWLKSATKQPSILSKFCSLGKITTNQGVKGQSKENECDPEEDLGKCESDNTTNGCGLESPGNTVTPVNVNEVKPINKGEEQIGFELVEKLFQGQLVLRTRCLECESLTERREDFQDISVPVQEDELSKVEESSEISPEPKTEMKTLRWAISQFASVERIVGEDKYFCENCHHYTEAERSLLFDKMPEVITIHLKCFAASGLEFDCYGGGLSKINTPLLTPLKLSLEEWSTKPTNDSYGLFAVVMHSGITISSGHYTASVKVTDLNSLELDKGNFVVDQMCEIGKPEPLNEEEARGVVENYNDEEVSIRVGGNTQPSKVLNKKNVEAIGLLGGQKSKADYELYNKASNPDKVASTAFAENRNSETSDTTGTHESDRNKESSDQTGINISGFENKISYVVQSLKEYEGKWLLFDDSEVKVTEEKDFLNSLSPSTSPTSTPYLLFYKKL
# Sequence of Dual specificity protein kinase CLK4 (Homo sapiens) (Q9HAZ1 whole entry, looked up): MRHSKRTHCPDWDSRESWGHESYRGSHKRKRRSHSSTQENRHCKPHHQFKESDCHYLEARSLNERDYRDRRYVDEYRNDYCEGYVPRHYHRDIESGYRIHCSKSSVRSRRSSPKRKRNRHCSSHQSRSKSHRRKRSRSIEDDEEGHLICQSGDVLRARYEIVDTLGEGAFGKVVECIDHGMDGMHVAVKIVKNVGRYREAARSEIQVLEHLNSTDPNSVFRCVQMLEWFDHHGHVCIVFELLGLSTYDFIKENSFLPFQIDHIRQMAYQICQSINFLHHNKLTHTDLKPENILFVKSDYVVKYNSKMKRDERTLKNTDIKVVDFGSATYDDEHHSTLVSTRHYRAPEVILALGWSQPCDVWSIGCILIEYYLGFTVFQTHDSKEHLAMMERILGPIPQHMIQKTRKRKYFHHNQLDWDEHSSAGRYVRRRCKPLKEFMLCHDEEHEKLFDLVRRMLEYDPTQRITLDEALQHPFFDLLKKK
# Sequence of 3',5'-cyclic-AMP phosphodiesterase 4B (Homo sapiens) (Q07343 whole entry, looked up): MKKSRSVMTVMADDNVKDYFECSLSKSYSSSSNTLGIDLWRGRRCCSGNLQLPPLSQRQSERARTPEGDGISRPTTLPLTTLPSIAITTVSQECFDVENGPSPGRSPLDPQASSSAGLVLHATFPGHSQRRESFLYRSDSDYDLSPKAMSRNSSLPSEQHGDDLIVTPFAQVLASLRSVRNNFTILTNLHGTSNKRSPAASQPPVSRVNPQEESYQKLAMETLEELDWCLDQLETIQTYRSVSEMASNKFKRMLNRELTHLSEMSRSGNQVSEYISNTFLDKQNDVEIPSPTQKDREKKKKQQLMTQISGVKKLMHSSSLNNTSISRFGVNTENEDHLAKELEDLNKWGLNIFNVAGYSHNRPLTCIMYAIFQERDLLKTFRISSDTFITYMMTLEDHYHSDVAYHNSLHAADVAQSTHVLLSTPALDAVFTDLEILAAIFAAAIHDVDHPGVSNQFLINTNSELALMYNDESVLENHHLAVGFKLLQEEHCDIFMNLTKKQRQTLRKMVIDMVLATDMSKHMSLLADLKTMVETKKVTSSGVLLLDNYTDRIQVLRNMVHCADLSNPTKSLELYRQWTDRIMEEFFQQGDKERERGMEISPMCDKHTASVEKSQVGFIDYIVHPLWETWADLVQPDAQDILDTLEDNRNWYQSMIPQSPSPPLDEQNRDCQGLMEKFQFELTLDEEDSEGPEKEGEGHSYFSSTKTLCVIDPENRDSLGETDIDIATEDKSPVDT
# Sequence of Cytochrome P450 2C19 (Homo sapiens) (P33261 whole entry, looked up): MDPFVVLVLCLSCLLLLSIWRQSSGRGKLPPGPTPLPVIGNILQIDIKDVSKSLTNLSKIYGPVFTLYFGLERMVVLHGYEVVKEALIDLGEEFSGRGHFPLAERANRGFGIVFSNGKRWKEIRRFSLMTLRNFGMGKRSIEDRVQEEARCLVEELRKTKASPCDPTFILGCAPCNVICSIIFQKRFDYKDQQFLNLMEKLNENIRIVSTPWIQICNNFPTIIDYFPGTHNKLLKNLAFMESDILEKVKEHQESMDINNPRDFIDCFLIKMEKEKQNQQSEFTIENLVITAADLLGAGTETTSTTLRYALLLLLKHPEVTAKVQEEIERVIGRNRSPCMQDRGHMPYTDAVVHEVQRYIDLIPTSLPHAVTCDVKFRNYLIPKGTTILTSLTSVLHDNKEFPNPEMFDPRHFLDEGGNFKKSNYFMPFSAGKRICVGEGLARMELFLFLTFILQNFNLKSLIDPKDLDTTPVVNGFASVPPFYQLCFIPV
Compound,Potency [1] [µM],"activity change, negative = inhibition [2] [%]",Potency [3],"activity change, negative = inhibition [4] [%]","activity, negative = inhibition [5] [%]",Potency [6] [µM],Potency [7] [µM],Potency [8],Potency [9],Potency [10],Potency [11],Potency [12],Potency [13],Potency [14],Potency [15],Potency [16],outcome [17],Potency [18],"activity change, negative = inhibition [19]"
COc1ccc(CNc2ncncc2-c2ccccc2C(F)(F)F)c(OC)c1,> 11.4,-23.4,15.8 µM (active),-7.18,2.4,> 46,> 46,inactive,inactive,0.316 µM (active),inactive,0.398 µM (active),1.58 µM (active),inactive,inactive,inactive,inactive,,
CN(C)c1ncc2nc(-c3cc(F)cc(F)c3)c(=O)n(-c3ccccc3)c2n1,> 11.4,-8.03,0.316 µM (active),9.84,12.5,,> 46,inactive,inactive,,,,,inactive,inactive,inactive,inactive,,
COc1ccc(-c2nc3cnc(N(C)C)nc3n(C3CC3)c2=O)cc1,> 11.4,-0.159,,,24.2,,> 46,inactive,inactive,,,,,inactive,inactive,inactive,inactive,,
COc1cccc(Cn2c(=O)cnc3cnc(Nc4ccccc4)nc32)c1,> 11.4,-26.5,,17.1,,> 46,> 46,inactive,inactive,,,,,2.24 µM (active),inactive,inactive,inactive,,
COc1cccc(Nc2ncc3nc(-c4cccs4)c(=O)n(CCC#N)c3n2)c1,> 11.4,-26.3,2.51 µM (active),,,> 9.22,> 46,inactive,inactive,6.31 µM (active),inactive,,,,,inactive,inactive,inactive,
O=c1cnc2cnc(Oc3ccccc3)nc2n1C1CC1,> 11.4,-14,7.94 µM (active),-5.78,-13.1,> 9.22,> 46,inactive,inactive,,,,,inactive,inactive,inactive,inactive,,
Cc1cnc(CNc2nc(-c3ccccc3C)nc3ccccc23)cn1,> 11.4,-8.73,3.16 µM (active),-6.95,-5.75,> 46,> 46,inactive,inactive,,inactive,,,,inactive,inactive,inactive,,
Cc1ccccc1-c1nc(N(C)C)c2ccccc2n1,> 11.4,5.33,0.631 µM (active),-0.255,6.41,> 46,> 46,inactive,inactive,,,,,,inactive,inactive,inactive,,
Cc1cnc(CNc2ncnc3ccc(-c4ccc(C(=O)N(C)C)cc4)cc23)cn1,> 11.4,-13.6,15.8 µM (active),9.3,-5.52,> 46,> 46,inactive,inactive,,,,,,inactive,inactive,inactive,,
CNc1cc(-c2ccccc2C)ncn1,> 11.4,2.36,10 µM (active),2.04,13.3,> 46,> 46,inactive,inactive,,,,,,inactive,inactive,inactive,,
Cc1cnc(CNc2cc(-c3ccccc3C)ncn2)cn1,> 11.4,-5.18,12.6 µM (active),14,4.06,> 46,> 46,inactive,inactive,inactive,3.16 µM (active),,,,inactive,inactive,inactive,,
COc1ccc(CNc2nc(-c3ccc(N(C)C)cc3)nc3ccccc23)c(OC)c1,,5.6,,,23.2,> 46,,inactive,inactive,,inactive,,,inactive,inactive,inactive,inactive,,
COc1ccccc1CNc1cc(-c2ccccc2OC)ncn1,> 11.4,-14.2,2.51 µM (active),-2.18,-12.6,> 46,> 46,inactive,inactive,,inactive,,1.58 µM (active),,inactive,inactive,inactive,,31.3% [at 2.29 µM]
COc1cccc(-c2cncnc2NCc2cnc(C)cn2)c1,> 11.4,-11.3,12.6 µM (active),8.15,7.19,> 46,> 46,inactive,inactive,1.58 µM (active),inactive,,,,inactive,inactive,inactive,,
